Source: PubChem BioAssay
TrxR1 inh – blocks rat thioredoxin reductase 1 | O89049 | recombinant rTrxR1, NADPH fluorescence consumption, selenite substrate | Potency, µM (series often up to 114 µM), for inactives: at the highest dose activity change, negative = inhibition, most hits filed as inhibitors | actives 1% (n = 390,000) | AID 588453; note: potency is the fitted concentration of half-maximal effect; nearly all actives have a fitted effect of over 65% in size
Target sequence (O89049 whole entry, looked up): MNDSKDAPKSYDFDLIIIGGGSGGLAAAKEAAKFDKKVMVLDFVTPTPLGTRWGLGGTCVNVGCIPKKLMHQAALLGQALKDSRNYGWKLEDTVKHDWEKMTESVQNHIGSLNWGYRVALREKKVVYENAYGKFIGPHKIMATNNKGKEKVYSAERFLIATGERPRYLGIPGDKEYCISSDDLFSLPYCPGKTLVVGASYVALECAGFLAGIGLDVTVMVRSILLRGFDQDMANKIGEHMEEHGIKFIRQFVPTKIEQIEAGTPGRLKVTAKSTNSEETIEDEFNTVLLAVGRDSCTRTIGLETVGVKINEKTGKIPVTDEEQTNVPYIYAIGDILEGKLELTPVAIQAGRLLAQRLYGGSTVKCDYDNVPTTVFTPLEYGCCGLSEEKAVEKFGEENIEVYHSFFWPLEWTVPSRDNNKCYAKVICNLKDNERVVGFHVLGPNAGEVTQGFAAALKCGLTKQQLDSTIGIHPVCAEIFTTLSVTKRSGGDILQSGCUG
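Rat TrxR1 (90 nM in the dispensed reagent) was pre-reduced with 400 uM NADPH for 5 min at room temperature, then incubated with compound for 15 min. After 400 uM selenite was added, NADPH fluorescence (Ex 340/Em 450 nm) was followed for 8 min.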
GLS inhibitor – blocks human kidney-isoform glutaminase activity; actives 0.21% (n = 410,000); GLS enzymatic activity, qHTS titration; O94925; AID 624170; Potency, µM (highest dose often 45.5 µM), inactives show at the highest dose activity change, negative = inhibition, hits mostly inhibitors; note: potency is the fitted concentration of half-maximal effect
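Human kidney-isoform GLS in 45 mM KH2PO4 pH 8.2, 0.02% Tween-20, with compound, started with 1mM L-Glutamine (added stock). Glutamate oxidase/HRP/Amplex red coupled fluorescence read at start and after 30 min at RT.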
LDHA inh – LDHA (human) enzyme inhibition; P00338; purified LDHA, NADH/diaphorase-resazurin fluorescence; hits give low values; activity change, % (values are at about 110 or 230 µM); actives 0.15% (n = 480,000); AID 1347041; in the data active = activity change below about -30%; inconclusive = mostly about -25% to -30%;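 note: plate controls were DMSO wells for no effect and wells without enzyme for full effect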
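Enzyme activity of human lactate dehydrogenase 5 (2 nM; 0.06 mM NADH, 0.2 mM pyruvate, 5 min, RT) is measured via a resazurin/diaphorase fluorescence readout of residual NADH.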
TrxR1 substrate – is turned over as a substrate by rat TrxR1; Potency, µM (doses to about 114 µM), without a hit: at the highest dose activity change, negative = substrate turnover; actives 0.01% (n = 390,000); AID 588456; purified TrxR1 substrate turnover, NADPH consumption readout; note: potency is the fitted concentration of half-maximal effect; nearly all actives have a fitted effect of over 50% in size
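Rat TrxR1, dispensed at 90 nM, was prereduced with 400 uM NADPH (final) for 5 min at ~22 deg C, then incubated with compound 15 min before 400 uM selenite. A first-read NADPH fluorescence drop versus no-compound background flagged substrates.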
PKM2 activator – activators of human pyruvate kinase M2 | purified PKM2, Kinase-Glo ATP luminescence, activation; response scale: 0% is enzyme alone, no compound | actives 0.34% (n = 260,000) | P14618 | Potency, µM (doses to about 57.5 µM), without a hit: at the top dose activation, most hits filed as activators | AID 1631; note: potency is the fitted concentration of half-maximal effect; nearly all actives have a fitted effect of over 55% in size
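hPK-M2, >95% pure; 0.1 mM ADP / 0.5 mM PEP final; imidazole pH7.2 buffer w/ 7 mM MgCl2, 50 mM KCl; 1 h RT; Kinase-Glo lum. Intermediate enzyme activity for dual inhibitor/activator qHTS.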
mIDH1 inhibitor – blocks human mutant IDH1 R132H enzyme; O75874; IDH1-R132H enzyme, NADPH consumption, diaphorase/resazurin fluorescence; Potency, µM (doses to about 76.6 µM), for the others: at the top dose activity change, negative = inhibition, actives largely listed as inhibitors; actives 0.093% (n = 390,000); AID 602179; note: potency is the fitted concentration of half-maximal effect; nearly all actives have a fitted effect of over 65% in size
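IDH1-R132H (0.5 ug/mL dispensed) in pH 7.5 Tris buffer was preincubated 30 min with compound, then given a substrate mix of 0.016 mM NADPH and 2 mM alpha-KG for 80 min at room temperature; remaining NADPH was read by diaphorase/resazurin fluorescence.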
* hit, by the source's call; u = inconclusive; x = no result shown; ! = a repeat was not active; [ ] = remark or other dose. Compounds with a hit are over-represented: about 1.4% of the library has one in this group of screens. Unless noted, calls come from the whole dose curve; as a rule, active = well fitted curve in the direction sought with a large enough effect; inconclusive = small, poorly fitted or top-dose-only effect, or another doubt; inactive = no such curve, though single readings can be large; an effect the other way counts as inactive or inconclusive. Unless noted, % is set by controls: 0 for no effect and ±100 for the full control effect.

SMILES	TrxR1 inh	GLS inhibitor	LDHA inh	TrxR1 substrate	PKM2 activator	mIDH1 inhibitor
COC(=O)C(NNc1ccccc1C)(NC(=O)c1ccc(F)cc1)C(F)(F)F (stereo not given)	28µM*	-15%	1	-1%	-1%	0%
CCOc1ccc(C(NC(=O)/C=C/c2ccco2)c2ccc(OC)c(OC)c2)cc1 (stereo not given)	35µM*	2%	-5	1%	12%	-6%
Cn1nnnc1NCc1ccc(-c2cccc(Cl)c2)o1	x	x	7	x	x	x
Cc1ccc(NC(=O)Nc2cn(CC(C)C)c(=O)c3ccccc23)c(C)c1	x	x	-22	x	x	x
CC(=O)NC1=NN(C(C)=O)C(c2ccc(OCc3ccccc3F)c(Br)c2)S1 (stereo not given)	x	x	-1	x	x	x
Nc1nnc(CC(=O)N/N=C/c2cccc([N+](=O)[O-])c2)s1	u	-7%	1	-7%	u	11%
COC(=O)N1C(=O)[C@](c2ccc(OC)cc2)(C(C)C)N1C(=O)OC	u	-3%	-1	7%	-2%	3%
CCOc1ccc2c(c1)cc(C(=O)Nc1ccccc1OCC)n2C	x	x	-33*	x	x	x
CN(C)S(=O)(=O)c1cccc(NC(=O)COC(=O)c2ccc([N+](=O)[O-])o2)c1	25µM*	6%	12	-7%	2%	7%
Fc1ccc(C2Nc3cccc4cccc(c34)N2)cc1	25µM*	24%	17	-2%	x	-4%
Brc1ccc(OCc2nnnn2-c2ccccc2)cc1	15%[57.1 µM]	-15%	2	1%[57.1 µM]	25µM*	5%
COc1ccccc1C1=NOC(C(=O)NC(C)(C)C)C1 (stereo not given)	x	x	-14	x	x	x
Oc1c(C(Nc2cccnc2)c2ccc(C(F)(F)F)cc2)ccc2cccnc12 (stereo not given)	u	x	1	-6%	x	x
Oc1c(C(c2ccccn2)N2CCC(Cc3ccccc3)CC2)cc(Cl)c2cccnc12 (stereo not given)	11%[57.1 µM]	-19%	-2	0%[57.1 µM]	-5%	-12%
Cc1cc(NS(=O)(=O)c2ccc(NC(=S)NC(=O)c3ccc(Br)cc3)cc2)no1	45µM*	37%	-6	6%	1%	7%
CCOC(=O)C1CCCN(C(=O)c2cc(-c3ccco3)nc3ccccc23)C1 (stereo not given)	u	13µM*	3	408%	x	1%
Cc1oc(-c2ccc(Cl)cc2)nc1CS(=O)CC(=O)NCc1ccccc1 (stereo not given)	u	-6%	0	-9%	x	-8%
CC1CCC(NC(=O)COC(=O)c2ccc3ncsc3c2)CC1 (stereo not given)	20%	2%	-2	7%	x	-12%
COc1cccc(NC(=O)CSc2ccc(-c3ccco3)nn2)c1	28µM*	-1%	3	5%	3.2µM*	3%
Cc1ccccc1N/N=C/c1sc(=O)n(Cc2cccc(C(=O)O)c2)c1Cl	50µM*	-26%	8	1%	-3%	-9%
CSc1nc(O)c(C(c2ccc(F)cc2)c2c(O)nc(SC)[nH]c2=O)c(=O)[nH]1	u	22%	-8	4%	x	-7%
O=c1oc2ccccc2c(NCc2ccccc2)c1NS(=O)(=O)c1ccc(F)c(F)c1	x	x	-2	x	x	x
Cc1cc(NC(=O)CSc2nnc(-c3ccoc3C)o2)no1	4%	1%	0	5%[57.1 µM]	16µM*	4%
CCCC(=O)NC(=S)Nc1cccc(NC(=O)c2ccccc2)c1	22µM*	8%	0	-2%	-16%	3%
O=C(COc1cccnc1[N+](=O)[O-])Nc1c(Cl)cccc1Cl	3%[2.29 µM]	-14%	-9	-1%[2.29 µM]	x	3%
SMILES	TrxR1 inh	GLS inhibitor	LDHA inh	TrxR1 substrate	PKM2 activator	mIDH1 inhibitor
Nc1nc(SCc2ccccc2[N+](=O)[O-])c2ncn(Cc3ccccc3)c2n1	19%	-17%	0	-1%	x	-9%
CC(C(Sc1ccccc1N)c1ccccc1)[N+](=O)[O-] (stereo not given)	6.3µM*	19%	0	0%	-2%	11%
COc1ccc(CCN2C(=O)c3[nH]nc(-c4ccccc4O)c3C2c2cccc(O)c2)cc1OC (stereo not given)	4%[57.1 µM]	17%	5	-1%[57.1 µM]	16%	-14%
Cc1c(-c2ccc(F)cc2)nc(N)c(C#N)c1-c1ccco1	u	x	0	12%	-3%	5%
O=C(OCc1ccc2c(c1)OCO2)c1cccc(S(=O)(=O)N2CCCCC2)c1	3%	-2%	1	-2%	2%	1%
CC(C)(C)C(=O)Nc1ccc(Sc2ccc([N+](=O)[O-])cc2)cc1	-6%	1%	2	-7%	0%	11%
N#Cc1c(NC(=O)/C=C/c2ccco2)sc2c1CCCC2	40µM*	0%	5	-7%	24%	5%
NNC(=O)c1cc(C23CC4CC(CC(C4)C2)C3)[nH]n1	28%	11%	-1	11%	1%	1%
CCOc1ccccc1OCCOCCN1CCN(Cc2ccccc2)CC1	14%[57.1 µM]	0%	-31*	-23%[57.1 µM]	4%	18%
S=c1[nH]nc(-c2ccc3ncccc3c2)n1-c1ccc2c(c1)OCCO2	u	6.3µM*	-11	1%[57.1 µM]	-6%	-4%
O=C(Nc1ccccc1)c1oc2ccccc2c1NC(=O)c1nn(-c2cccc(Cl)c2)ccc1=O	x	x	3	x	x	x
O=S1(=O)c2ccccc2C(O)C(Cc2ccncc2)N1CCO (stereo not given)	x	x	1	x	x	x
COc1cccc(-c2cc(C(F)(F)F)nc(N3CCN(Cc4ccccc4)CC3)n2)c1	x	x	1	x	x	x
COC(=O)c1cc(O)cc(OC)c1Oc1cc(C)cc(O)c1C(=O)O	-27%	11µM*	12	0%	u	-15%
Cn1c(=O)c2ccccc2n2c(=S)[nH]nc12	-1%[57.1 µM]	10µM*	-3	-11%[57.1 µM]	-6%	3%
Cc1nc(Nc2nc(C(C)C)cc(=O)[nH]2)nc2c(C)cccc12	x	x	9	x	x	x
O=C(Nc1cc(Cl)ccc1Cl)c1cc([N+](=O)[O-])cc(Br)c1O	-13%	x	-54*	-7%	x	x
O=C1C=CC2(C=C1)O[C@H](Cc1ccccc1)[C@@H](Cc1ccccc1)O2	0.89µM*	-12%	6	4%[11.4 µM]	x	2%
COc1cc(OC)c(NC(=O)c2nn(C)c3c2COc2ccccc2-3)cc1Cl	16µM*	6%	0	6%	x	14%
CCOC(=O)C1(C)C(C(=O)OC)=C(c2ccc(OC)cc2)c2ccccc2N1C(=O)OC (stereo not given)	40µM*	-5%	0	3%	x	1%
CCOC(=O)N1CCN([N+]([O-])=NOc2cc(O/N=[N+](\[O-])N(CC)CC)c([N+](=O)[O-])cc2[N+](=O)[O-])CC1	13µM*	x	x	-13%	x	x
CC(=O)OCON[N+]([O-])=NC(C)C	16µM*!	x	4	4%	x	x
